Peg3 promoter = Peg3 promoter-driven luciferase inhibitors, primary screen, cell-based, HeLa, luciferase luminescence | 1.7% of 360,000 active | AID 588405, 2011 | HeLa PEG-Prom luciferase reporter, overnight | inhibition, % at 20 µM;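 active means inhibition of at least 50% at 20 µM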
HIF-2a block = HIF-2a reporter inhibitors, primary screen, luminescence, 786-0 RCC cells; 786-0 RCC cells HIF-2a reporter, luciferase luminescence, overnight; inhibition, % at 18.8 µM; 0.72% of 360,000 active;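 active means inhibition of the luminescence signal of 40% or more relative to plate controls, in a single-dose primary screen at 18.75 µM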
ABHD5 PLIN5 PPI = ABHD5-PLIN5 interaction inhibitors, primary screen, cell lysate, split luciferase complementation, luminescence. Split G. princeps luciferase complementation, 4 h. inhibition, % at 4 µM. 0.78% of 360,000 active;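 active means inhibition above the mean inhibition across every tested compound plus 3 SD, cut at about 22% in these data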
Target sequence (Q00G26 whole entry, looked up): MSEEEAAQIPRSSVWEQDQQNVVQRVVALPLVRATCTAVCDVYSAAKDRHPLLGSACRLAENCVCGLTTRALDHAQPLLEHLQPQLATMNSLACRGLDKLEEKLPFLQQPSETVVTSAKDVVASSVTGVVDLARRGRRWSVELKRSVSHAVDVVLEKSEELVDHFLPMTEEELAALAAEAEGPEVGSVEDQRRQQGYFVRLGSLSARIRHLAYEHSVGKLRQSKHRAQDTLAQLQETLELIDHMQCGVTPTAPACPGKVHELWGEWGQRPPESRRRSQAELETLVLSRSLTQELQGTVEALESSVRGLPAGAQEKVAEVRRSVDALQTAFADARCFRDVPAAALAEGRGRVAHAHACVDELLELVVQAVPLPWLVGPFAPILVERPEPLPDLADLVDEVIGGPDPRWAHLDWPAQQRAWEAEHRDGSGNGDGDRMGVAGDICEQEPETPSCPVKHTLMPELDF
Target sequence (Q8WTS1 whole entry, looked up): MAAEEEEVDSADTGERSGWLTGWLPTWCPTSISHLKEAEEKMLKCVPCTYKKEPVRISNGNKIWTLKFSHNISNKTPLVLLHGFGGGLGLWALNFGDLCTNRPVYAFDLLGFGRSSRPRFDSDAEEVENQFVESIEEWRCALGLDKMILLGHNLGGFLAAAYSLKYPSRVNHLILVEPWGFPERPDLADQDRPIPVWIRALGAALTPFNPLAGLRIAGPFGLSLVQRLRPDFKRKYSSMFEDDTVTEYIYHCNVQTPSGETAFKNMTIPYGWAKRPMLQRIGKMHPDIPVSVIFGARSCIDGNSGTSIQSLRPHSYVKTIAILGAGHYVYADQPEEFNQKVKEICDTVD
Mdm2-MdmX inh = inhibitors of human Mdm2-MdmX association, primary screen, cell-based, luminescence, split luciferase, SaOS-2, uHTS. Protein Mdm4 (Homo sapiens) + E3 ubiquitin-protein ligase Mdm2 (Homo sapiens), …. SaOS-2 split-luciferase Mdm2/MdmX complementation. inhibition, % at 8 µM. 3% of 330,000 active. AID 485346, 2010;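 active means inhibition of at least 50% at 8 µM in the primary screen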
KKLEB cytotox = cytotoxicity in KKLEB CF airway cells, primary screen, cytotoxicity control for CF NF-kB inhibitor project, cell-based, uHTS, fluorescence assay plates. KKLEB CF airway cells viability, ATPlite luminescence, overnight; stronger effect = lower value; cells stimulated with P. aeruginosa culture filtrate. 0.36% of 360,000 active. activity change (cytotoxicity), % at 5 µM;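 active means corrected activity change at or below -50% at 5 µM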
CF NFkB block = inhibitors of PAF-induced NF-kB signaling, primary screen, cell-based, GFP fluorescence, uHTS; KKLEB NF-kB-GFP reporter, GFP fluorescence overnight; inhibition, % at 5 µM; 0.86% of 360,000 active; AID 588850, 2011;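 active means at least 50% inhibition at 5 µM, scaled per plate between neutral and stimulator controls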;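 further: PAF is a Pseudomonas aeruginosa culture filtrate used as stimulus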
Mdm2 MdmX conf = Mdm2-MdmX complex disruptors, retested hits, confirmation, luminescence, single concentration | inhibition, % at 8 µM | shares compounds with Mdm2-MdmX inh | Mdm2-MdmX binding, luminescent assay | 55% of 10,000 active; in the data active means inhibition above about 40%
FLuc counter = full-length luciferase signal inhibition, confirmation, counter-screen for Mdm2/MdmX interaction inhibitor project, cell-based, single concentration, SaOS-2. shares compounds with Mdm2-MdmX inh. SaOS-2 full-length luciferase counterscreen, luminescence. inhibition, % at 8 µM. 77% of 6,200 active. AID 504607, 2011;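 active means mean inhibition at 8 µM reaching about 37%, which flags the compound as non-specific, limit read from the data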;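 further: p53-null SaOS-2 cells with luciferase driven by a doxycycline-inducible promoter; compound on cells about two nights before reading with doxycycline added after day one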
Each line names hits and unclear results; the compound was inactive in the other large screens (follow-up assays come after a bar, where shown). Most compounds without a hit are left out; they make up all but 4.6% or so of the library.

CCOc1ccc(-n2c(SCC(=O)Nc3nccs3)nc3c(c2=O)SCC3)cc1	Mdm2-MdmX inh 59 | Mdm2 MdmX conf inactive
COc1ccccc1NS(=O)(=O)c1cc([N+](=O)[O-])ccc1N/N=C/c1c[nH]c2ccccc12	Mdm2-MdmX inh 72 | Mdm2 MdmX conf inactive
Cc1ccc(N(Cc2ccco2)C(=O)c2ccc(N3CCCCC3)c([N+](=O)[O-])c2)cc1	Mdm2-MdmX inh 54 | Mdm2 MdmX conf inactive
c1ccc2c(c1)nc(N1CCCCCC1)c1ccccc12	none
Cc1nc(Sc2ccc(Br)cc2)c(C#N)c(C)c1[N+](=O)[O-]	Mdm2-MdmX inh 52.9 | Mdm2 MdmX conf inactive
COc1ccc(/C=C/C(=O)Nc2ccc3nc4n(c(=O)c3c2)CCCC4)cc1	Mdm2-MdmX inh 70 | Mdm2 MdmX conf inactive
CCN(CC)c1ccc(/C=N/NC(=O)c2cccc(S(=O)(=O)Nc3ccccc3OC)c2)c(O)c1	Mdm2-MdmX inh 77.2 | Mdm2 MdmX conf 78.5 | FLuc counter inactive
CCC(=O)N1CCN(c2ccc(NC(=O)c3cc4ccccc4o3)cc2Cl)CC1	Peg3 promoter 108, Mdm2-MdmX inh 82 | Mdm2 MdmX conf inactive
CCOC(=O)c1c2c(n(C)c1COC)C(=O)C(=O)c1ccc(Br)cc1-2	Mdm2-MdmX inh 99 (no result: Peg3 promoter, HIF-2a block, ABHD5 PLIN5 PPI, KKLEB cytotox, CF NFkB block) | Mdm2 MdmX conf 98 | FLuc counter inactive
CC1(Cc2ccccc2Cl)C(=O)Nc2ccc(OC(F)(F)F)cc21 (configuration not stated)	none (no result: Mdm2-MdmX inh)
COc1ccccc1OCCCCn1ncc2ccc(OC)c(OC)c2c1=O	none
CCN(CC)CCCCN1c2ccccc2Sc2ccccc21	Mdm2-MdmX inh 59 | Mdm2 MdmX conf inactive
C[C@@H](O)Cc1cn(CC(=O)NCCCCCCCCCCC(=O)N2CCNCC2)nn1	none
CC(C)C[C@@H]1COc2cccc(N3CCC[C@H]3CO)c2S(=O)(=O)N1	none (no result: Peg3 promoter, Mdm2-MdmX inh, KKLEB cytotox, CF NFkB block)
O=C(NCC(=O)N1CCOCC1)c1ccc(Cl)c(Cl)c1	none
COc1ccc(Cc2c(-c3ccco3)nc3c(C)cc(Br)cn23)c(C)c1	none (no result: Mdm2-MdmX inh)
O=C(O)CNc1nc(NCc2ccc(Cl)cc2)ccc1[N+](=O)[O-]	none (no result: Mdm2-MdmX inh)
COc1ccc(N2C(=O)CSC2c2ccc([N+](=O)[O-])cc2)cc1 (configuration not stated)	none
COCCn1c(SCC(=O)Nc2ccc(NC(C)=O)cc2)nc2c([nH]c3ccccc32)c1=O	none
O=C(Nc1ccc(Cl)c(Cl)c1)Nc1ccccc1O	none
C=CCN1C(=O)/C(=C2/Sc3ccc(OC)cc3N2C)SC1=Nc1ccccc1	none
CCC(C)(C)C1CCC2(CC1)NC(=O)N(CC(=O)N1CCN(S(=O)(=O)c3cc(C)ccc3C)CC1)C2=O (configuration not stated)	Mdm2-MdmX inh 82 | Mdm2 MdmX conf inactive | FLuc counter 89
COc1ccc(-c2c[n+](CC(=O)OC3CC(C)CCC3C(C)C)c3n2CCC3)cc1 (configuration not stated)	Mdm2-MdmX inh 63 | Mdm2 MdmX conf inactive | FLuc counter 57
COc1ccc(S(=O)(=O)N2CCCCCC2)cc1C(=O)N1CCN(c2ccccc2O)CC1	none
O=C(NCc1ccccc1)c1onc(CSc2ccccc2)c1C(=O)NCC1CC1	Mdm2-MdmX inh 55 | Mdm2 MdmX conf 50 | FLuc counter 81
Oc1ccc(C[C@H]2CNCCN2CCc2cccc3ccccc23)cc1	none
CCC(C)N(CCNC(=O)c1ccc2c(c1)NC(=O)c1ccccc1S2)C1CCCCC1 (configuration not stated)	Peg3 promoter 76, Mdm2-MdmX inh 67 | Mdm2 MdmX conf 48 | FLuc counter 56
COc1ccc(NC(=O)C(C2CC2)n2c(=O)c(-c3ccco3)nc3ccccc32)cc1 (configuration not stated)	none (no result: Peg3 promoter, Mdm2-MdmX inh, KKLEB cytotox, CF NFkB block)
CN(C)C=Nc1ccc([N+](=O)[O-])c2ccccc12	none (no result: Mdm2-MdmX inh)
Cc1cc(N2CCOCC2)n2ncc(-c3ccccc3)c2n1	none
CC1=CC(=O)C=C(C)C1=NOc1ccccc1[N+](=O)[O-]	Mdm2-MdmX inh 72 | Mdm2 MdmX conf inactive
Oc1ccc(Nc2nc(-c3ccccc3)nc3ccccc23)cc1	none
C#CCNC(=O)C1=C[C@H](C)[C@@H](CCCO)[C@H](OCC)O1	none
COc1cc(OC)c2c(-c3ccccc3)cc(=O)oc2c1C(CCN1CCN(c2ccccc2)CC1)c1ccc(N(C)C)cc1 (configuration not stated)	none
CCCCC(=NCCc1c(C)[nH]c2ccccc12)C1=C(O)CC(c2ccccc2)CC1=O (configuration not stated)	Mdm2-MdmX inh 57 | Mdm2 MdmX conf 45 | FLuc counter 59
CNC(=O)c1c(NC(=O)c2cc(-c3cc(C)c(C)cc3O)n[nH]2)sc2c1CCCC2	Mdm2-MdmX inh 50 (no result: Peg3 promoter, HIF-2a block, ABHD5 PLIN5 PPI, KKLEB cytotox, CF NFkB block) | Mdm2 MdmX conf inactive
Cc1ccc(-c2ccc(/C=C3\C(=O)ON=C3c3ccccc3)o2)c([N+](=O)[O-])c1	Peg3 promoter 97, HIF-2a block 95, Mdm2-MdmX inh 82, CF NFkB block 52 | Mdm2 MdmX conf inactive
O=C(CSc1ccc(F)cc1)NCCSc1ccccc1	none
O=Cc1c[nH]c2cccc(OCc3ccccc3)c12	Mdm2-MdmX inh 57 | Mdm2 MdmX conf 53 | FLuc counter 64
c1ccc(-c2ccc(-c3nc(-c4ccccn4)no3)cc2)cc1	Peg3 promoter 96.8, HIF-2a block 83.2, Mdm2-MdmX inh 96.6, KKLEB cytotox -77.5 | Mdm2 MdmX conf 88.8 | FLuc counter inactive
